Measurements: PubChem BioAssay (Tox21)
Inconclusive results are not listed. The source made the active and inactive calls. Unless noted, calls come from the whole dose curve; as a rule, active = well fitted curve in the direction sought with a large enough effect in the repeat runs; inconclusive = weak or mixed curves; inactive = no such curve, though single readings can be large; an effect the other way counts as inactive or inconclusive.

Key:
[1] = qHTS assay to identify small molecule antagonists of the estrogen receptor beta (ER-beta) signaling pathway - cell viability counter screen (AID 1259382);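 note: HEK293T cells carrying ER-beta-UAS-bla reporter stimulated with estradiol; series mostly up to about 92 µM; nearly all actives have a fitted effect of over 55% in size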
In short: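 Following a 6 hr plating period, HEK293T cells carrying a UAS-driven beta-lactamase reporter under ER-beta control received compounds and 1nM E2 (final). After 16 hr at 37C and 2 hr substrate loading, CellTiter-Glo luminescence indicated viability.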

[2] = qHTS assay to identify small molecule agonists of the estrogen receptor alpha (ER-alpha) signaling pathway in the presence of an antagonist - cell viability counter screen (AID 1259386);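 note: series mostly up to about 92 µM; cells exposed to compounds for 22 h at 37 °C before the viability read; nearly all actives have a fitted effect of over 30% in size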
In short: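 Cells are starved of estrogens for 5 days in charcoal-stripped serum, seeded for 24hr and co-treated with ICI-182,780 (10.0nM final) and test compounds. After 22hr at 37C, viability is read as CellTiter-Fluor fluorescence.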

[3] = target: Progesterone receptor (Homo sapiens) (UniProt P06401); experiment: qHTS assay to identify small molecule agonists of the progesterone receptor (PR) signaling pathway (AID 1346784; calls by dose curve; note: nearly all actives have a fitted effect of over 30% in size; note: potency is the fitted concentration of half-maximal effect)
Chain of Progesterone receptor (Homo sapiens) (P06401 whole entry, looked up): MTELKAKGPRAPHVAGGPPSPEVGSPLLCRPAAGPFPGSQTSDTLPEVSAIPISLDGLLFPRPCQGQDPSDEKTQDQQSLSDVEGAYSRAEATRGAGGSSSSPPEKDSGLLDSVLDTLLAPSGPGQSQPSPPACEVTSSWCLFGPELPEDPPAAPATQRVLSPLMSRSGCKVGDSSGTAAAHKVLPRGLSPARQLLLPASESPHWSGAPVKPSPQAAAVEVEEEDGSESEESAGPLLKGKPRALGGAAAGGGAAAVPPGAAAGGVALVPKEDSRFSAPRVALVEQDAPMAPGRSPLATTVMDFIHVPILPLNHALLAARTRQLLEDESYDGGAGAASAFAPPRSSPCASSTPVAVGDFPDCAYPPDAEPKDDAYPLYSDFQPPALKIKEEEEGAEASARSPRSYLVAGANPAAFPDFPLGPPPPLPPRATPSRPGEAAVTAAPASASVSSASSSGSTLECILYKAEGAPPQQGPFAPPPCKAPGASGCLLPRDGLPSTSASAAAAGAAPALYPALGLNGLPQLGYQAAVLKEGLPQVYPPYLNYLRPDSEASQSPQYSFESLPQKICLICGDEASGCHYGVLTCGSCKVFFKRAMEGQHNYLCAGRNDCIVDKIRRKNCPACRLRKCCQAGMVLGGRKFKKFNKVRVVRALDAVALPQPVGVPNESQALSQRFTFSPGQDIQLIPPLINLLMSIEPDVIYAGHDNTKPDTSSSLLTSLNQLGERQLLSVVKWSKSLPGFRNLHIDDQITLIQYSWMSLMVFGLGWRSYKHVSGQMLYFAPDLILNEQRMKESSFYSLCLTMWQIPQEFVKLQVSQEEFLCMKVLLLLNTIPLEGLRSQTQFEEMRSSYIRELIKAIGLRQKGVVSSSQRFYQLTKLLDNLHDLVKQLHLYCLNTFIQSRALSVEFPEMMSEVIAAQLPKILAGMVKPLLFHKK
In short: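 Compounds were tested for PR agonism in HEK 293T cells bearing a beta-lactamase gene under UAS control. Treatment lasted 16 hr at 37C; signal came from fluorescence of a FRET substrate.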

[4] = target: Progesterone receptor (Homo sapiens) (UniProt P06401); experiment: qHTS assay to identify small molecule antagonists of the progesterone receptor (PR) signaling pathway (AID 1346795; active = well fitted inhibition curve with a large enough effect in the signal ratio in the repeat runs, not every such curve was filed as active; the % refers to the signal ratio)
In short: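 In HEK293T cells bearing the PR-UAS-bla reporter, compound effects on promegestone-driven (1 nM) beta-lactamase expression are assessed after 16 hr using a fluorescent FRET substrate incubated 2 hr at room temperature.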

[5] = qHTS assay to identify small molecule antagonists of the progesterone receptor (PR) signaling pathway - cell viability counter screen (AID 1346798); note: nearly all actives have a fitted effect of over 50% in size; note: potency is the fitted concentration of half-maximal effect; for activity change, negative = cytotoxicity: series mostly up to about 92 µM
In short: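 Following a 4 hr attachment, PR-UAS-bla HEK293T cells in charcoal-stripped FBS medium were exposed to compounds with R5020 for 16 hr; CellTiter-Glo was added and luminescence read after 30 min at room temperature.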

[6] = qHTS assay to identify small molecule agonists of the progesterone receptor (PR) signaling pathway - cell viability counter screen (AID 1346799; calls by dose curve; note: nearly all actives have a fitted effect of over 45% in size)
In short: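 Here, 3,000 PR-UAS-bla HEK293T cells per well were treated with compounds for 16 hr after a 6 hr preincubation at 37C and 5% CO2; cell viability is the CellTiter-Glo luminescence signal.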

[7] = qHTS assay to identify small molecule antagonists of the TGF-beta/Smad signaling pathway - cell viability counter screen (AID 1346824); note: nearly all actives have a fitted effect of over 50% in size
In short: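 Cytotoxicity counter-screen run in the same wells as the beta-lactamase Smad reporter read: CellTiter-Glo luminescence after 30 min at room temperature. HEK 293T SBE-bla cells had 5 hr compound exposure at 37 C with TGF-beta1 (0.25 ng/mL stock).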

[8] = qHTS assay to identify small molecule agonists or antagonists of the thyroid stimulating hormone receptor (TSHR) signaling pathway - wild type cell line counter screen (AID 1259384; calls by dose curve)
In short: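 Counter screen in untransfected Hek293: compounds (15-point titration, triplicate) plus phosphodiesterase inhibitor Ro20-1724 added after 18 h plating; 30 min RT. Intracellular cAMP via competitive d2/cryptate immunoassay, 1 h incubation.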

[9] = target: Thyrotropin receptor (Homo sapiens) (UniProt P16473); experiment: qHTS assay to identify small molecule antagonists of the thyroid stimulating hormone receptor (TSHR) signaling pathway (AID 1259385; calls by dose curve; note: nearly all actives have a fitted effect of over 20% in size)
Chain of Thyrotropin receptor (Homo sapiens) (P16473 whole entry, looked up): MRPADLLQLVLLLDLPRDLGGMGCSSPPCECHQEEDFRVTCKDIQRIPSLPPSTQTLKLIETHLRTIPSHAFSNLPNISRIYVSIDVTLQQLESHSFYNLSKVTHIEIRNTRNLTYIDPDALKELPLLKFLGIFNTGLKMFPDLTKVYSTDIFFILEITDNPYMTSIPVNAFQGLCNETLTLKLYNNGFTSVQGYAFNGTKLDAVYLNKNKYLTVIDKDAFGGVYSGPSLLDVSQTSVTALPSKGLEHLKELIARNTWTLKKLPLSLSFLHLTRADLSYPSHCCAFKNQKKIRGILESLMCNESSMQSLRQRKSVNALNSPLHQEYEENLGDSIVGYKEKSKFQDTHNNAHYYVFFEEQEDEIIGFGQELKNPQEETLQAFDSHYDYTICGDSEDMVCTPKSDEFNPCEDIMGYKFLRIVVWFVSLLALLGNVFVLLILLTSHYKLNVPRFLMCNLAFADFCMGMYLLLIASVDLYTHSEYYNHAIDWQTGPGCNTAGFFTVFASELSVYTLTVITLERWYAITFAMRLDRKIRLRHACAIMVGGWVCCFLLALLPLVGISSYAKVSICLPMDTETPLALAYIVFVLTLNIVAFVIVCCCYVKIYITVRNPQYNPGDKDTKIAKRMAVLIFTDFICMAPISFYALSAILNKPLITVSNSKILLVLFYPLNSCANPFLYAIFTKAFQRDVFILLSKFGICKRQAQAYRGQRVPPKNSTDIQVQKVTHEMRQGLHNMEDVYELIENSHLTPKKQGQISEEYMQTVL
In short: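 Antagonist mode: compound-treated TSHR-expressing HEK293 cells were stimulated with 1.5 ng/mL TSH (final) in presence of Ro20-1724 for 30 min at RT. HTRF cAMP detection after 1 h; each compound tested at 15 concentrations, triplicate.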
% is set by controls: 0 for no effect and ±100 for the full control effect.

CCCCOC(=O)C(=O)OCCCC
inactive: outcome [1] | Potency [2] | Potency [3] | Potency [4] | Potency [5] | Potency [6] | outcome [7]

CC1(N)CCC(C(C)(C)N)CC1 (stereo unspecified)
inactive: outcome [1] | outcome [8] | Potency [2] | Potency [4] | Potency [5] | outcome [7]

O=C(CN1CCN(Cc2ccc3c(c2)OCO3)CC1)N1c2ccccc2Sc2ccccc21
inactive: outcome [1] | Potency [2] | Potency [3] | Potency [4] | Potency [5] | Potency [6] | outcome [7]

CCOC(=O)CC(CC(=O)OCC)(OC(C)=O)C(=O)OCC
inactive: outcome [1] | Potency [2] | Potency [3] | Potency [4] | Potency [5] | Potency [6] | outcome [7]

Cc1ncc([N+](=O)[O-])n1CC(O)CCl (stereo unspecified)
inactive: outcome [1] | Potency [2] | Potency [3] | Potency [4] | Potency [5] | Potency [6] | outcome [7]

CCCCCCCC[Si](OCC)(OCC)OCC
inactive: outcome [1] | Potency [2] | Potency [3] | Potency [4] | Potency [5] | outcome [7]

CCC(C)(CCC(C)C)C(=O)[O-].CCC(C)(CCC(C)C)C(=O)[O-].[Zn+2] (stereo unspecified)
inactive: outcome [1] | Potency [2] | Potency [3] | Potency [4] | Potency [5] | Potency [6]

COc1ccc(OC)c(NC(=O)CC(C)=O)c1
inactive: outcome [1] | Potency [2] | Potency [3] | Potency [4] | Potency [5] | Potency [6] | outcome [7]

Cc1cccc(NC(=S)N(C)C)c1
active: Potency [5] 30.6 µM
inactive: outcome [8] | outcome [9] | Potency [2] | outcome [7]

C[CH2][Ge]([Cl])([CH2]C)[CH2]C
inactive: outcome [1] | Potency [2] | Potency [3] | Potency [4] | Potency [5] | outcome [7]

C1CCN2C[C@@H]3C[C@@H](CN4CCCC[C@@H]34)[C@H]2C1
inactive: outcome [1] | Potency [2] | Potency [3] | Potency [4] | outcome [7]

CCOC(=O)CCc1ccccc1
inactive: outcome [1] | Potency [2] | Potency [3] | Potency [4] | Potency [6] | outcome [7]

C=C(C)C(=O)OCCCCCCOC(=O)C(=C)C
inactive: outcome [1] | outcome [9] | Potency [2] | Potency [3] | Potency [4] | Potency [5] | Potency [6] | outcome [7]

C=C[C@@H](C)CCC=C(C)C
inactive: outcome [1] | outcome [9] | Potency [2] | Potency [3] | Potency [4] | Potency [5] | Potency [6] | outcome [7]

O=CO
inactive: activity change, negative = cytotoxicity [1] 7.25% [at 8.39 µM] | activity change, negative = cytotoxicity [2] -5.19% [at 8.39 µM] | activity change, negative = inhibition [4] 8.24% [at 8.39 µM] | activity change, negative = cytotoxicity [5] 2.97% [at 8.39 µM] | viability change, negative = cytotoxic [7] -0.889% [at 6.97 µM]
active: Potency [3] 2.51 µM

Cn1c(=O)c2c(ncn2CC2OCCO2)n(C)c1=O
inactive: outcome [1] | Potency [2] | Potency [3] | Potency [4] | Potency [5] | Potency [6] | outcome [7]

O=C(O)c1ccccc1C(=O)Nc1ccc(S(=O)(=O)Nc2nccs2)cc1
inactive: outcome [1] | Potency [2] | Potency [3] | Potency [4] | Potency [5] | Potency [6] | outcome [7]

C[C@@H]1C[C@H]2[C@@H]3C[C@H](F)C4=CC(=O)C=C[C@]4(C)[C@@]3(F)[C@@H](O)C[C@]2(C)[C@@]1(O)C(=O)CO
active: Potency [3] 5.96 µM
inactive: outcome [1] | outcome [9] | Potency [2] | Potency [5] | Potency [6] | outcome [7]

CCCCCC1CCCC(=O)O1 (stereo unspecified)
inactive: outcome [1] | Potency [2] | Potency [3] | Potency [5] | outcome [7]

COCCOCCOCCOC
inactive: outcome [1] | Potency [2] | Potency [3] | Potency [4] | Potency [5] | Potency [6] | outcome [7]

CN(C)CCCNCCC#N
inactive: outcome [1] | Potency [2] | Potency [3] | Potency [4] | Potency [5] | Potency [6]
